Source: PubChem (several laboratories)
S1P4 antagonist = S1P4 receptor antagonists, primary screen, cell-based; Sphingosine 1-phosphate receptor 4 (Homo sapiens), O95977; 220,000 compounds, 0.26% hits; S1P4-expressing cells, antagonist mode, reporter read-out; AID 1510, 2009; inhibition, % at 4.98 µM; in the data active = inhibition above about 29%
ROMK primary = ROMK potassium channel modulators, primary screen, cell-based, thallium flux, MLSMR library; AID 1918, 2009; Tet-inducible ROMK, thallium flux fluorescence; actives lie on both sides; 130,000 compounds, 2% hits; B-score at 10 µM; ATP-sensitive inward rectifier potassium channel 1 (Homo sapiens), P48048;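 active = signal ratio slope over the read window, or its plate-corrected B-score, at least 3 SD from the plate mean, either direction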;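 note: B-score of the F/F0 ratio slope over 7 to 12 s after thallium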
Target sequence (P48048 whole entry, looked up): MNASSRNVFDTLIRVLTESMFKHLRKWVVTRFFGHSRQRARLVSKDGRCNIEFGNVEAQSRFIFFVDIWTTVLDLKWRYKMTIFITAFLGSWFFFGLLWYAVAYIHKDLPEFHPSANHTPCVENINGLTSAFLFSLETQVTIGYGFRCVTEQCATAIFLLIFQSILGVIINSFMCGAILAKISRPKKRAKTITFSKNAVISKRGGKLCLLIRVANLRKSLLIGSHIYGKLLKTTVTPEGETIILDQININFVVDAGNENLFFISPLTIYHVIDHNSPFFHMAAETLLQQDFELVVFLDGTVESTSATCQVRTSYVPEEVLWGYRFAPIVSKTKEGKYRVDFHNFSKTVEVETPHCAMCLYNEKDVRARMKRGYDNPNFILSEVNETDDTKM
RAM inhibit = inhibitors of the yeast RAM network, primary screen, dse1pr::URA3 reporter, 5-FOA selection. S. cerevisiae dse1pr::URA3 reporter, 5-FOA growth OD615, 2 d; analog-sensitive cbk1-as2 kinase mutant strain. inhibition, % at 50 µM. 190,000 compounds, 1.8% hits;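 active = inhibition above a set limit, 3 SD over mean compound inhibition, cut at about 8.4% in these data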;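 note: inhibition rescues growth on 5-FOA so higher OD means more RAM inhibition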
S1P4 agonist = S1P4 receptor agonists, primary screen, cell-based | activation, % at 4.98 µM | 220,000 compounds, 0.35% hits | AID 1509, 2009 | S1P4-expressing cell line, agonist reporter assay | Sphingosine 1-phosphate receptor 4 (Homo sapiens), O95977; in the data active = activation above about 11%
KCC2 mod = KCC2 cotransporter modulators, thallium flux, primary screen, cell-based, HEK293 KCC2, FluoZin-2 fluorescence, MLSMR; KCC2 cells, thallium flux FluoZin-2 fluorescence; B-score of Tl+ flux slope (higher = more flux/activation; lower = inhibition) at 10 µM; 190,000 compounds, 2.2% hits; AID 1456, 2008;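 active = thallium flux slope and its plate-corrected score both differing from the plate sample mean at a set confidence after two filtering rounds, in either direction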;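 note: slope of fluorescence scaled to starting intensity during 10 to 20 s after thallium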
S1P3 antag = S1P3 receptor antagonists, primary screen, cell-based; Sphingosine 1-phosphate receptor 3 (Homo sapiens), Q99500; CHO S1P3 NFAT-BLA reporter, FRET fluorescence, antagonist mode; inhibition, % at 4.98 µM; 170,000 compounds, 0.27% hits; AID 485, 2006;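 active = inhibition above the plate cutoff, the mean inhibition of test wells on that plate plus 3 SD, cut at about 28% in these data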;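 note: cells challenged with S1P at its EC80 of 0.8 µM; blue over green emission ratio from cleaved BLA substrate after 4 h stimulation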
Target sequence (Q99500 whole entry, looked up): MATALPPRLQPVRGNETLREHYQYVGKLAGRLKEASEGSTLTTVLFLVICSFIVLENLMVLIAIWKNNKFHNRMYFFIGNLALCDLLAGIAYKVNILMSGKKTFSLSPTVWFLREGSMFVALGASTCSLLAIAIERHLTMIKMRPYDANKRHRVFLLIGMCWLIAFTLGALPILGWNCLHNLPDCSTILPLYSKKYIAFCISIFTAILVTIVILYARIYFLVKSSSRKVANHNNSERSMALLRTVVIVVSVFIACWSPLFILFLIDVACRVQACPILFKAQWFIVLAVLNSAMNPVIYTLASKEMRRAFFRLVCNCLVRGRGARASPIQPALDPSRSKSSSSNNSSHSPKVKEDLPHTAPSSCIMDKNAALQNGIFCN
ROMK retest = ROMK channel modulator hit retest, confirmation, cell-based, thallium flux, duplicate, resupplied hits; shares compounds with ROMK primary; fluorescence ratio; stronger effect = lower value; normalized thallium flux (F/F0 slope) at 10 µM; 3,000 compounds, 54% hits; AID 1917, 2009;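 active = Flux at 10 µM at least 3 SD below or above vehicle control mean in one or both replicates; inconclusive = no clear call, values can overlap the other calls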
Each line names hits and unclear results; the compound was inactive in the other large screens (follow-up assays come after a bar, where shown). An excerpt weighted towards active compounds, which were near 5.1% of everything screened.

COc1cc(/C=C2\SC(=S)N(c3cccnc3)C2=O)ccc1O	none (no result: ROMK primary, RAM inhibit)
COCCNc1ccc([N+](=O)[O-])cc1C(=O)Nc1cccc(C)n1	ROMK primary -5.1 | ROMK retest 0.029
CCCCCCNC(=O)C(C#N)c1nc2ccccc2nc1N1CCCC1 (stereo not given)	none (no result: ROMK primary)
O=C(N/N=C/c1ccncc1)c1ccc(COc2cccc3cccnc23)cc1	none
CCn1cc(C(=O)N2CCN(c3ccc(F)cc3)CC2)c2cc(OC)c(OC)cc2c1=O	none | ROMK retest inactive
CC1(C)Cc2c(C#N)c(SCCOc3ccccc3)nc(N3CCOCC3)c2CO1	none (no result: ROMK primary, S1P3 antag) | ROMK retest inconclusive
CCOC(=O)c1cc(-c2ccc(/C=N\n3cnnc3)o2)ccc1Cl	none (no result: ROMK primary) | ROMK retest 0.0662
Cc1cc(NC(=O)CSc2ccc3nnc(CCNS(=O)(=O)c4ccccc4)n3n2)no1	none
Cc1ccc2cc(CN(Cc3ccc4c(c3)OCO4)Cc3nnnn3Cc3ccco3)c(=O)[nH]c2c1C	ROMK primary -4.2 | ROMK retest inconclusive
CC/C(C)=N/NC(=S)NCc1ccco1	none
O=c1c2ccccc2nc2n1C(CSCc1ccc(Cl)cc1)CS2 (stereo not given)	none (no result: ROMK primary, S1P3 antag) | ROMK retest 0.0663
CN(C)c1ccc(/C=C2\CCC/C(=C\c3ccccc3)C2=O)cc1	RAM inhibit 9.0 (no result: ROMK primary) | ROMK retest inconclusive
Cc1cc(C)c(C#N)c(Oc2ccc(F)cc2)n1	none (no result: ROMK primary, S1P3 antag) | ROMK retest inactive
O=S(=O)(NCCOc1ccccc1Cl)c1ccc2oc3ccccc3c2c1	none (no result: ROMK primary, RAM inhibit, S1P3 antag)
COc1cc(/C=C2\SC(=S)N(Nc3ccccc3)C2=O)ccc1O	none (no result: ROMK primary)
COc1ccc(S(=O)(=O)N2CCC(C(=O)Nc3c(F)cccc3F)CC2)cc1	none (no result: ROMK primary, KCC2 mod) | ROMK retest inactive
COC(=O)C1=C(C)N(C)C(C)=C(C(=O)OC)C1c1ccccc1C	ROMK primary -4.4 | ROMK retest 0.064
O=C(CC(NC(=O)c1ccccc1)c1ccccc1)Nc1cccc2ccccc12 (stereo not given)	none
COc1ccc(/C=C2\C(=O)NCC(=O)N2Cc2ccccc2)cc1	none (no result: ROMK primary, KCC2 mod, S1P3 antag)
COc1ccccc1N(CC(=O)NCc1ccccc1)C(=O)CCC(=O)Nc1cc(C)ccn1	none (no result: ROMK primary, KCC2 mod, S1P3 antag)
CSc1nc2ccc(S(=O)(=O)NC3CCCCC3)cc2s1	ROMK primary -2.38 (no result: KCC2 mod, S1P3 antag) | ROMK retest inconclusive
CCCOc1cc(C)c(S(=O)(=O)NC2CC(C)(C)NC(C)(C)C2)cc1C	ROMK primary -4.4 | ROMK retest 0.062
Cc1c(N=Cc2cc(Br)cc(Br)c2O)cccc1C(=O)O	ROMK primary 3.4 | ROMK retest 0.1
NNC(=O)c1cc2c(N3CCC(Cc4ccccc4)CC3)ncnc2s1	ROMK primary -4.52 | ROMK retest inactive
CC(C)[C@@H]1CC[C@@H](C)C[C@H]1OC(=O)C[n+]1cc(-c2ccc(Cl)cc2)n2c1CCCCC2	none (no result: ROMK primary, RAM inhibit) | ROMK retest 0.035
COc1ccc(/C=N/NC(=O)C2C(C=C(Cl)Cl)C2(C)C)c(OC)c1 (stereo not given)	none
O=C(N/N=C/c1cc(Cl)cc(Cl)c1O)c1ccncc1	none (no result: ROMK primary, RAM inhibit)
CC(C)N(CCn1c(=S)[nH]c2ccccc2c1=O)C(C)C	ROMK primary 3.2 (no result: S1P3 antag) | ROMK retest 0.068
Cc1cc(C)c(NC(=O)CSc2nc(COc3ccccc3)nc3ccccc23)c(C)c1	none (no result: KCC2 mod, S1P3 antag)
CC1(C)CC(N=C2C([N+](=O)[O-])=CC=C3C2=NC2(CCCCC2)N3O)CC(C)(C)N1	none (no result: ROMK primary, RAM inhibit) | ROMK retest inactive
COc1ccc(-c2ccccc2)cc1NCc1ccc(OC)c(OC)c1	none
COc1cccc(NC(=O)c2cc([N+](=O)[O-])ccc2NCc2cccnc2)c1	ROMK primary -6.7 | ROMK retest 0.03
COc1ccc(OCC(=O)NNc2c3ccccc3nc3ccccc23)cc1	none (no result: ROMK primary, KCC2 mod, S1P3 antag) | ROMK retest inconclusive
O=C(CSc1ccc(-c2ccco2)nn1)NC1CCCC1	none (no result: ROMK primary) | ROMK retest inactive
CSCC(=O)NS(=O)(=O)c1ccc(C)cc1	none
Oc1c(C=C2N=c3ccccc3=N2)sc(=S)n1C1CCCCC1	none (no result: ROMK primary) | ROMK retest inconclusive
Cc1ccc2[nH]c(=O)c(CN(Cc3ccccc3)C(=S)NCCCN(C)C)cc2c1	ROMK primary -3.2 | ROMK retest inconclusive
CCCNC(=O)CN1C(=O)NC(CCc2ccccc2)C1=O (stereo not given)	none
COc1ccc(/C=C/C(=O)NC(=S)N2CCN(C)CC2)cc1	none
Cc1cc(N2CCN(c3nc4ccccc4s3)CC2)n2ncnc2n1	none (no result: ROMK primary) | ROMK retest 0.064
COC(=O)c1ccc(N2C(=O)C3CC=CC(C)C3C2=O)cc1 (stereo not given)	none
COc1ccc(-n2nnnc2SCC(=O)NCc2ccco2)cc1OC	none (no result: ROMK primary) | ROMK retest inactive
CCOc1cccc(-c2nnc3n2N=C(c2cc(OC)ccc2OC)CS3)c1	ROMK primary 3.8 (no result: S1P3 antag) | ROMK retest inactive
O=C(c1ccccn1)c1cc2ccccc2n1S(=O)(=O)c1ccccc1	none (no result: ROMK primary)
COc1ccccc1OCC(=O)Nc1cccc(-c2nnc(-c3ccco3)o2)c1	none (no result: ROMK primary) | ROMK retest 0.063
CC(C)c1ccc(CNC(=O)C(=O)NCC2CCCO2)cc1 (stereo not given)	none
CCOc1cccc(NC(=O)CSc2nc(C)c3c(c2C#N)CCCC3)c1	none (no result: ROMK primary, S1P3 antag) | ROMK retest inactive
NC(=O)CSc1nnc(Cn2c(=O)sc3ccccc32)n1CCc1ccccc1	none (no result: ROMK primary)
CCNC(=S)N1CCN(S(=O)(=O)c2cccc(C(F)(F)F)c2)CC1	none
O=C(NC12CC3CC(CC(C3)C1)C2)C12CC3CC(C1)CC(n1cnc(Cl)n1)(C3)C2	none (no result: ROMK primary, S1P3 antag)
Cc1ccc(C2=NOC(C)(c3nnc(-c4ccc(Cl)cc4)o3)C2)cc1 (stereo not given)	none (no result: S1P4 antagonist, ROMK primary, RAM inhibit, S1P4 agonist, S1P3 antag)
Cc1c2c(c(C)n1C)C(C(=O)NC1CCCCC1)N(Cc1ccccc1)C2=O (stereo not given)	none
CCCCOC(=O)n1c(=S)oc2cc(Cl)ccc21	none (no result: ROMK primary, S1P3 antag)
CCN1CCN(C(c2ccccc2)c2nnnn2Cc2ccc3c(c2)OCO3)CC1 (stereo not given)	none
CC(C)Oc1cccc(C(=O)NC(=S)Nc2cccnc2)c1	none
CCOC(=O)C1=NOC2C3CC(C12)C1C(=O)N(CCc2ccc(OC)c(OC)c2)C(=O)C31 (stereo not given)	none (no result: ROMK primary, RAM inhibit, KCC2 mod)
Cc1ccc(NS(=O)(=O)c2cc([N+](=O)[O-])ccc2NNC(=S)Nc2cc(C)ccc2C)c(C)c1	none (no result: ROMK primary) | ROMK retest 0.064
O=C(O)c1ccc(NC(=S)NC(=O)c2ccc(-c3ccccc3)cc2)cc1	none (no result: ROMK primary)
Cc1ccc2oc(C(Cl)(Cl)Cl)cc(=O)c2c1	none (no result: S1P3 antag)
CCOc1cc(C2C(C#N)=C(N)OC(C)=C2C(C)=O)c(Br)c(Br)c1OC(C)C (stereo not given)	ROMK primary -3.6 (no result: S1P3 antag) | ROMK retest inactive
